# Laboratory results taken from the supplement of paper PMC8728848.
# Only a selection was taken, and the strongest signals are over-represented in it overall.
# B1: mCC1-Hexahis-Precomplexed (Mus musculus), P31809 (protein)
# chain: MELASAHLHKGQVPWGGLLLTASLLASWSPATTAEVTIEAVPPQVAEDNNVLLLVHNLPLALGAFAWYKGNTTAIDKEIARFVPNSNMNFTGQAYSGREIIYSNGSLLFQMITMKDMGVYTLDMTDENYRRTQATVRFHVHPILLKPNITSNNSNPVEGDDSVSLTCDSYTDPDNINYLWSRNGESLSEGDRLKLSEGNRTLTLLNVTRNDTGPYVCETRNPVSVNRSDPFSLNIIYGPDTPIISPSDIYLHPGSNLNLSCHAASNPPAQYFWLINEKPHASSQELFIPNITTNNSGTYTCFVNNSVTGLSRTTVKNITVLEPVTQPFLQVTNTTVKELDSVTLTCLSNDIGANIQWLFNSQSLQLTERMTLSQNNSILRIDPIKREDAGEYQCEISNPVSVRRSNSIKLDIIFDPTQGGLSDGHHHHHH
# Columns and labels:
# Experiment in all cases: glycan array binding signal (z-score within array); higher = stronger binding
# Details in all cases: glycan notation: IUPAC condensed, linker removed
# [1] = target: Fuc(a1-2)Gal(b1-4)GlcNAc(b1-3)[Fuc(a1-3)[Gal(b1-4)]GlcNAc(b1-6)]Gal(b1-4)Glc
# Procedure, shortened: (§1)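 Columns mapping to the same glycan were averaged after glycan names were converted to IUPAC-condensed notation. The data come from 3228 arrays in the Consortium for Functional Glycomics database, limited to those with an available protein sequence. Binding is reported as a within-array Z-score averaged across arrays of one protein sequence and across linkers.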
# [2] = target: Fuc(a1-2)Gal(b1-4)[Fuc(a1-3)]GlcNAc(b1-3)Gal(b1-4)[Fuc(a1-3)]GlcNAc(b1-3)Gal(b1-4)[Fuc(a1-3)]GlcNAc
# Procedure, shortened: as §1
# [3] = target: Fuc(a1-2)[Gal(a1-3)]Gal(b1-3)GlcNAc(b1-6)GalNAc
# Procedure, shortened: as §1
# [4] = target: Fuc(a1-2)[GalNAc(a1-3)]Gal(b1-4)[Fuc(a1-3)]GlcNAc
# Procedure, shortened: as §1
# [5] = target: Fuc(a1-3)[Gal(b1-4)]GlcNAc(b1-6)GalNAc
# Procedure, shortened: as §1
# [6] = target: Fuc(a1-3)[GalNAc(b1-4)]GlcNAc6S
# Procedure, shortened: as §1
# [7] = target: Gal(a1-3)Gal(b1-3)GlcNAc(b1-2)Man(a1-3)[Gal(a1-3)Gal(b1-3)GlcNAc(b1-2)Man(a1-6)]Man(b1-4)GlcNAc(b1-4)GlcNAc
# Procedure, shortened: as §1
# [8] = target: Gal(a1-4)Gal(b1-4)GlcNAc
# Procedure, shortened: as §1
# [9] = target: Gal(b1-3)GalNAc(a1-3)[Fuc(a1-2)]Gal(b1-4)GlcNAc
# Procedure, shortened: as §1
# [10] = target: Gal(b1-3)GlcNAc(b1-2)[Gal(b1-3)GlcNAc(b1-6)]Man(a1-6)[Gal(b1-3)GlcNAc(b1-2)Man(a1-3)]Man(b1-4)GlcNAc(b1-4)GlcNAc
# Procedure, shortened: as §1
# [11] = target: Gal(b1-3)[Fuc(a1-4)]GlcNAc(b1-3)Gal(b1-4)[Fuc(a1-3)]GlcNAc
# Procedure, shortened: as §1
# [12] = target: Gal(b1-4)GlcNAc(b1-2)[Gal(b1-4)GlcNAc(b1-4)]Man(a1-3)[Gal(b1-4)GlcNAc(b1-2)[Gal(b1-4)GlcNAc(b1-6)]Man(a1-6)]Man(b1-4)GlcNAc(b1-4)GlcNAc
# Procedure, shortened: as §1
# [13] = target: Gal(b1-4)GlcNAc(b1-3)Gal(b1-3)GalNAc
# Procedure, shortened: as §1
# [14] = target: Gal(b1-4)GlcNAc(b1-3)Gal(b1-4)GlcNAc(b1-2)Man(a1-3)[Gal(b1-4)GlcNAc(b1-3)Gal(b1-4)GlcNAc(b1-2)Man(a1-6)]Man(b1-4)GlcNAc(b1-4)GlcNAc
# Procedure, shortened: as §1
# [15] = target: Gal(b1-4)GlcNAc(b1-3)Gal(b1-4)GlcNAc(b1-3)Gal(b1-4)GlcNAc(b1-2)Man(a1-3)[Gal(b1-4)GlcNAc(b1-3)Gal(b1-4)GlcNAc(b1-3)Gal(b1-4)GlcNAc(b1-2)Man(a1-6)]Man(b1-4)GlcNAc(b1-4)GlcNAc
# Procedure, shortened: as §1
# [16] = target: Gal(b1-4)GlcNAc(b1-3)Gal(b1-4)GlcNAc(b1-3)GalNAc
# Procedure, shortened: as §1
# [17] = target: Gal(b1-4)GlcNAc(b1-3)Gal(b1-4)GlcNAc(b1-3)[Gal(b1-4)GlcNAc(b1-3)Gal(b1-4)GlcNAc(b1-6)]GalNAc
# Procedure, shortened: as §1
# [18] = target: Gal(b1-4)GlcNAc(b1-3)Gal(b1-4)GlcNAc(b1-6)[Gal(b1-3)]GalNAc
# Procedure, shortened: as §1
# [19] = target: Gal3S(b1-4)Glc
# Procedure, shortened: as §1
# [20] = target: Gal3S(b1-4)[Fuc(a1-3)]Glc6S
# Procedure, shortened: as §1
# [21] = target: GalNAc(b1-4)GlcNAc6S
# Procedure, shortened: as §1
# [22] = target: GalNAc3S(b1-4)GlcNAc3S
# Procedure, shortened: as §1
# [23] = target: GlcA(b1-6)Gal
# Procedure, shortened: as §1
# [24] = target: GlcA3S(b1-3)Gal(b1-4)GlcNAc(b1-3)Gal(b1-4)Glc
# Procedure, shortened: as §1
# [25] = target: GlcNAc(b1-3)Gal(b1-4)Glc
# Procedure, shortened: as §1
# [26] = target: GlcNAc(b1-3)Gal(b1-4)GlcNAc
# Procedure, shortened: as §1
# [27] = target: GlcNAc(b1-3)Gal(b1-4)GlcNAc(b1-2)Man(a1-3)[GlcNAc(b1-3)Gal(b1-4)GlcNAc(b1-2)Man(a1-6)]Man(b1-4)GlcNAc(b1-4)GlcNAc
# Procedure, shortened: as §1
# [28] = target: Kdn(a2-3)Gal(b1-4)[Fuc(a1-3)]GlcNAc
# Procedure, shortened: as §1
# [29] = target: Man(a1-2)Man(a1-3)Man
# Procedure, shortened: as §1
# [30] = target: Man(a1-3)[Man(a1-6)]Man(a1-6)[Man(a1-2)Man(a1-3)]Man(b1-4)GlcNAc(b1-4)GlcNAc
# Procedure, shortened: as §1
binder,measurement,setting,value
B1,glycan array binding signal (z-score),[1],-0.163
same,glycan array binding signal (z-score),[2],-0.097
same,glycan array binding signal (z-score),[3],-0.18
same,glycan array binding signal (z-score),[4],0.277
same,glycan array binding signal (z-score),[5],-0.024
same,glycan array binding signal (z-score),[6],-0.231
same,glycan array binding signal (z-score),[7],-0.189
same,glycan array binding signal (z-score),[8],-0.227
same,glycan array binding signal (z-score),[9],-0.191
same,glycan array binding signal (z-score),[10],-0.273
same,glycan array binding signal (z-score),[11],-0.217
same,glycan array binding signal (z-score),[12],-0.217
same,glycan array binding signal (z-score),[13],-0.158
same,glycan array binding signal (z-score),[14],3.85
same,glycan array binding signal (z-score),[15],4.96
same,glycan array binding signal (z-score),[16],6.28
same,glycan array binding signal (z-score),[17],4.46
same,glycan array binding signal (z-score),[18],5.01
same,glycan array binding signal (z-score),[19],-0.25
same,glycan array binding signal (z-score),[20],-0.049
same,glycan array binding signal (z-score),[21],-0.282
same,glycan array binding signal (z-score),[22],-0.065
same,glycan array binding signal (z-score),[23],-0.12
same,glycan array binding signal (z-score),[24],-0.235
same,glycan array binding signal (z-score),[25],-0.227
same,glycan array binding signal (z-score),[26],-0.246
same,glycan array binding signal (z-score),[27],-0.184
same,glycan array binding signal (z-score),[28],-0.169
same,glycan array binding signal (z-score),[29],-0.152
same,glycan array binding signal (z-score),[30],4.18
